High-throughput results: PubChem, National Center for Advancing Translational Sciences (NCATS)
Pol eta inh – DNA polymerase eta (human) inhibition | Potency, µM (series often up to 114 µM), most hits filed as inhibitors | recombinant Pol eta, fluorescent DNA replication assay | 1.2% of 390,000 active
Target sequence (Q9Y253 whole entry, looked up): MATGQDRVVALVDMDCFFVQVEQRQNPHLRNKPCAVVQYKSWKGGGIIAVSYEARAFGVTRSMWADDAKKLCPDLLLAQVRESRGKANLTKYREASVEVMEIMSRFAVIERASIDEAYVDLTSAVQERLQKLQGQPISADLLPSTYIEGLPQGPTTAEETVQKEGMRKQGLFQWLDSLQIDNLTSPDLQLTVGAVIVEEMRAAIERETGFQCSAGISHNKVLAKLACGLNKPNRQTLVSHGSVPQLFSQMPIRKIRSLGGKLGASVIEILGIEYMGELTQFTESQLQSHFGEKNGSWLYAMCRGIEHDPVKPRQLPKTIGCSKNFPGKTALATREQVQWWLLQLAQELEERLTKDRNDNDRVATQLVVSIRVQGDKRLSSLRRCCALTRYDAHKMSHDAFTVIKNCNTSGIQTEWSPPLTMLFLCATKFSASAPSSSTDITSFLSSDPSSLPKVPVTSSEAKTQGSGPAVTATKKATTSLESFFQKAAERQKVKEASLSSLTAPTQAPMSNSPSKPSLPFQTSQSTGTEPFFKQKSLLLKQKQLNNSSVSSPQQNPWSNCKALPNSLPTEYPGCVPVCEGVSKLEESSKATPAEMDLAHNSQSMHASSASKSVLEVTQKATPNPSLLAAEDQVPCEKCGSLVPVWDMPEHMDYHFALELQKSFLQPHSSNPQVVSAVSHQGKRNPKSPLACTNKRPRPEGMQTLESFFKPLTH
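Fluorescent replication assay: 50 nM final substrate added after a 15 min room-temperature compound preincubation with 10 nM enzyme. Signal taken at 0 min and again at 10 min.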
Pol iota inh – DNA polymerase iota (human) inhibition; Q9UNA4; Pol iota fluorescent replication assay, 10 min; Potency, µM (top dose mostly 115 µM), hits mostly inhibitors; 1% of 390,000 active; AID 588590
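Fluorescent replication assay read twice, at 0 min and 10 min after adding 50 nM (final) substrate. Enzyme (10 nM) and compounds were first incubated 15 min at room temperature; enzyme-free buffer wells were negative controls.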
PI5P4Ka inh – PI5P4K alpha (human) kinase inhibition; P48426; PI5P4Kalpha enzyme, ADP-Glo luminescence, 60 min; stronger effect = lower value; max response, %; 1.2% of 330,000 active; active means max response of -50% or lower; inconclusive means between -30% and -50%; inactive means -30% or higher; further: value at the top dose of about 77 µM
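ADP-Glo luminescence end-point after a 60 min room-temperature kinase reaction. PI5P4Kalpha and substrate in HEPES pH 7.4 buffer with EGTA, 0.1% CHAPS and 5% DMSO; ATP at 5 microM final.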
Pol beta inh – blocks human DNA polymerase beta activity | Potency, µM (highest dose often 114 µM), hits mostly inhibitors | Pol beta primer extension/strand displacement, fluorescence kinetic | 1.3% of 340,000 active | AID 485314 | P06746
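Human Pol beta at 10 nM; strand-displacement substrate 50 nM final. Compound exposure 15 min at room temperature before start, reaction 10 min at room temperature.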
WRN helicase inh – WRN helicase (human) inhibition | Q14191 | WRN helicase unwinding, fluorescent forked duplex, kinetic | Potency, µM (series often up to 114 µM), actives largely listed as inhibitors | 0.46% of 360,000 active; further: nearly all actives have a fitted effect of over 55% in size
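Kinetic fluorescence helicase assay: unwinding of a quenched forked DNA duplex (100 nM final) with 2 mM ATP final raises red fluorescence (525/598 nm). Compounds sat 15 min at room temperature with 20 nM WRN beforehand.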
Pol kappa inh – DNA polymerase kappa (human) inhibition | Q9UBT6 | purified Pol kappa, fluorescent DNA synthesis assay, 10 min | Potency, µM (top dose mostly 107 µM), hits mostly inhibitors | 0.53% of 400,000 active
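Readout: fluorescence, taken kinetically at 0 and 10 min. Conditions: 10 nM Pol kappa, 15 min RT compound preincubation, 50 nM substrate final. Controls: enzyme-free buffer wells.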
ADP-Glo interf – interferes with ADP-Glo detection without enzyme present | shares compounds with PI5P4Ka inh | ADP-Glo detection counter-screen, luciferase luminescence, no enzyme | Potency, µM (top dose mostly 76.9 µM), actives largely listed as inhibitors | 1,100 tested, under 10 active | AID 743285
A number is an active result; 0 = inactive; ? = inconclusive; - = not tested or not shown; ! = a repeat was not active; [ ] = remark or other dose. Most compounds without a hit are left out; they make up all but 2.8% or so of the library. Unless noted, the call rests on the fitted dose curve; in most records, active means well fitted curve in the direction sought with a large enough effect; inconclusive means small, poorly fitted or top-dose-only effect, or another doubt; inactive means no such curve, though single readings can be large; an effect the other way counts as inactive or inconclusive.

SMILES | Pol eta inh | Pol iota inh | PI5P4Ka inh | Pol beta inh | WRN helicase inh | Pol kappa inh | ADP-Glo interf
CCCn1c(=O)c2sccc2n2c(CCCC(=O)N3CCN(c4cccc(C)c4C)CC3)nnc12 | 0 | 0 | - | 0 | - | 0 | -
Cc1nc2ccc(NC3=NCCCCC3)cc2s1 | ? | 0 | -55 | 0 | 0 | 0 | 0
Cc1ccc(-c2csc(NC(=O)c3ccc(F)cc3)c2C(=O)O)cc1 | 0 | 0 | -61 | 0 | 0 | 0 | 0
Cc1cnc(NC(=O)c2sc(Nc3ccccc3)nc2N)o1 | 0 | 0 | -55.3 | 0 | 0 | 0 | 0
CCCSc1cc(NCCOC(C)=O)c([N+](=O)[O-])c2nonc12 | 0 | 0 | 0 | 0 | 0 | 0 | -
COc1ccccc1NS(=O)(=O)c1ccc(C(=O)OCC(=O)NCc2ccco2)cc1 | ? | ? | -60.4 | 15.8µM | 0 | 0 | 0
O=C(c1ccc(OCCN2CCCCC2)cc1)c1c(-c2ccc(O)cc2)sc2cc(O)ccc12 | 0 | ? | -50.8! | 0 | 0 | 0 | 0
O=C(Nc1ccccn1)c1sc2cc([N+](=O)[O-])ccc2c1Cl | 0 | 0 | -51.8 | 0 | 0 | 0 | 0
O=C(CSc1nc(-c2ccccc2)cc(=O)[nH]1)N1CCc2ccccc21 | 0 | ? | -50.3 | ? | 0 | 0 | 0
COc1cc(/C=C2/C(=O)N(c3ccccc3)N=C2C)ccc1OS(=O)(=O)c1ccccc1 | - | - | - | 0 | - | - | -
COc1ccc2c(c1)CC(NC(=O)Nc1cc(Cl)ccc1OC)CO2 (stereo not given) | 0 | 0 | - | ? | - | 0 | -
COC(=O)c1ccc(CN2C(=O)c3ccccc3C2=O)cc1 | 0 | 0 | 0 | 0 | 0 | 0 | -
CC(C)(C)c1ccc(Cn2cnc3c(cnn3C(C)(C)C)c2=O)cc1 | - | 0 | - | - | - | 0 | -
Cc1cnc(NC(=O)/C=C/c2ccc(Br)o2)s1 | ? | 0 | 0 | ? | 0 | 0 | -
COc1ccccc1NC(=O)COC(=O)c1ccc(S(=O)(=O)NCc2ccco2)cc1 | ? | ? | 0 | ? | 0 | ? | -
CCc1ccccc1N1C(=O)N(Cc2ccccc2C)c2ccccc2S1(=O)=O | 0 | 0 | - | 0 | - | 0 | -
NC(=O)c1ccsc1NC(=O)COC(=O)c1cnccn1 | ? | 79µM | -63 | - | ? | ? | 0
Oc1cc2c(cc1C(c1ccc(Cl)c(Cl)c1)N1CCCC1)OCO2 (stereo not given) | 0 | ? | -74 | 0 | ? | 0 | 0
CCO[C@H]1OC(C(=O)NCc2ccccc2)=C[C@@H](c2ccc(Br)cc2)[C@@H]1CCCO | 0 | 0 | 0 | 0 | 0 | 0 | -
Cc1ccc2nc(NC(=O)C3CCN(S(=O)(=O)c4cc([N+](=O)[O-])ccc4Cl)CC3)sc2c1 | ? | 44.7µM | -52.5 | 14.1µM | ? | ? | 0
O=C(NC(=S)Nc1ccc(Cl)c(C(=O)O)c1)c1ccc(OCc2ccccc2)cc1 | 0 | 0 | 0 | 0 | 0 | 0 | -
Cc1sc2ncnc(NC(C)C(=O)O)c2c1C (stereo not given) | 0 | 0 | - | 0 | 0 | 0 | 0
CCC(Oc1ccc(C)cc1)C(=O)Nc1ccc(S(=O)(=O)Nc2nccs2)cc1 (stereo not given) | 0 | 0 | 0 | ? | 0 | 0 | -
O=C(Nc1ccc(F)cc1Cl)C1CCN(c2ncnc3c2nc2n3CCCCC2)CC1 | 0 | 0 | - | 0 | - | 0 | -
Cc1cc(=O)oc2cc(OCC(O)CN3CCN(c4ccc(F)cc4)CC3)ccc12 (stereo not given) | 0 | 0 | - | 0 | 0 | 0 | -
SMILES | Pol eta inh | Pol iota inh | PI5P4Ka inh | Pol beta inh | WRN helicase inh | Pol kappa inh | ADP-Glo interf
Cc1nc(CS(=O)(=O)c2ccccc2)cc(N2CCOCC2)n1 | 0 | 0 | -57 | 0 | ? | 0 | 0
O=C(OCC(=O)N1N=C(c2ccc(Cl)cc2)CC1c1ccco1)c1cccnc1 (stereo not given) | 28.2µM | ? | -71.4 | - | ? | 44.7µM | 0
Cc1ccc(Nc2nc(C)c3c(n2)CC(C)CC3=O)c(C)c1 (stereo not given) | 0 | 0 | 0 | 0 | 0 | 0 | 0
CCc1sc(C(=O)Nc2ccc3c(c2)OCO3)cc1C | ? | ? | -71.8 | - | 0 | 0 | 0
Cc1ccn2c(NC3CCCC3)c(-c3cccs3)nc2c1 | 0 | 0 | -65.5 | 0 | 0 | 0 | 0
CC(NC(=O)c1ccnn1C)C1CCCO1 (stereo not given) | 0 | 0 | ? | 0 | 0 | 0 | 0
NC(=O)c1ccsc1NC(=O)COC(=O)c1ccccn1 | ? | ? | -52 | - | 0[11.6 µM] | ? | 0
O=C(CN1CCCCC1)NC(=O)NC1CCCC1 | 0 | 0 | 0 | 0 | 0 | 0 | -
CN(Cc1ccccc1)C(=O)c1cc(-c2cccc(Cl)c2)on1 | 0 | 0 | - | 0 | - | 0 | -
COc1ccc(/C=C2\C=Cc3ccccc32)cc1 | - | 0 | - | - | - | 0 | -
O=c1n(Cc2ccc(F)cc2)c2ccccc2c2nc(-c3ccccc3)nn12 | 0 | 0 | - | 0 | - | 0 | -
COc1cc(OC)c(C2CC(=O)N3CN(c4ccccc4C)CSC3=C2C#N)cc1OC (stereo not given) | - | - | - | 0 | - | - | -
O=C(NCc1ccccc1Cl)c1ccc(NC(=O)N2CCSc3ccccc32)cc1 | 0 | 0 | - | 0 | - | 0 | -
CC(=O)Nc1ccccc1O | 0 | 0 | 0 | 0 | 0 | 0 | -
CC(C)(C)C1=Nn2c(nnc2-c2n[nH]c3c2CCC3)SC1 | 0 | 0 | -61.1 | 0 | 0 | 0 | 0
CCOc1ccc(NC(=O)c2cc(=O)[nH]c3ccccc23)cc1 | 0 | 0 | -51.4 | 0 | 0 | 0 | 0
CCOC(=O)C1CCCN(C(=O)c2ccc(F)c(C)c2)CC1 (stereo not given) | - | - | ? | - | 0 | - | 0
COc1ccc2c(c1)CCc1sc(NC(=O)c3cccc(Br)c3)nc1-2 | 0 | 0 | - | 0 | - | 0 | -
O=C1NC(=Nc2ccccc2)/C(=C/c2ccco2)S1 | 0 | ? | 0 | ? | 0 | 0 | -
CC(C)C(=O)N1CCN(c2ccccc2NC(=O)c2ccco2)CC1 | 0 | ? | -58.8 | 0 | 0 | ? | 0
CN1CCN(C(c2ccc(Br)cc2)c2cc(Cl)c3cccnc3c2O)CC1 (stereo not given) | 0 | 0 | -84 | 0 | 0 | 0 | 0
O=C(CCN1CCc2ccccc2C(c2ccccc2)C1)c1ccc2c(c1)OCCO2 (stereo not given) | 0 | ? | -54.5 | 0 | 44.7µM | 0 | 0
COc1ccc(CNC(=O)CCCn2nc(C)c([N+](=O)[O-])c2C)cc1OC | 0 | 0 | ? | 0 | 0 | 0 | 0
Cc1cc(C)c2c(N)c(C(=O)Nc3c(C)n(C)n(-c4ccccc4)c3=O)sc2n1 | 0 | 0 | 0 | 0 | 0 | 0 | 0
Cc1ccc(/C=C(\C#N)C(=O)Nc2ccc(Br)cc2)o1 | - | 0 | - | 0 | - | 0 | -
Cc1nc(N2CCOCC2)[nH]c(=O)c1[N+](=O)[O-] | 0 | 0 | 0 | 0 | 0 | 0 | -
